Five compounds from PubChem BioAssay can be followed below.

Active and inactive are the calls of the source.

Experiment [1] in a line: small molecules captured by biotinylated probe aFSTL3 – biochemical, small-molecule microarray, fluorescence 635/667, stem cell growth factor project, primary screen (AID 1064).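 Note: measures binding of the biotinylated anti-FSTL3 antibody to printed compounds.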 As to conditions: higher = more signal.
The nature of experiment [2]: binders from COS7 lysate, DM2A8 probe, primary screen, torsin A project, cell lysate, small-molecule microarray, fluorescence 635/667 (AID 1065). As to conditions: higher = more signal, COS7 lysate expressing mutant human TOR1A.
The nature of experiment [3]: small molecules captured by biotinylated probe aFGF2 – biochemical, small-molecule microarray, fluorescence 635/667, stem cell growth factor project, primary screen (AID 1067).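 Note: measures binding of biotinylated aFGF2 protein to printed compounds on slides; z-score merges feature fluorescence and signal-to-noise across triplicate slides.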 Conditions: higher = more signal.
Experiment [4] can be described thus: small molecules captured by biotinylated probe aFGF10 – biochemical, small-molecule microarray, fluorescence 635/667, stem cell growth factor project, primary screen (AID 1071).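 Note: score merges 667 nm spot intensity and signal to noise from triplicate slides.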 As to conditions: higher = more signal.
The target in experiment [5] is Neurogenic locus notch homolog protein 2 (Homo sapiens) (UniProt Q04721). Kind of experiment: small molecules binding Notch2 protein – biochemical, small-molecule microarray, 635 nm fluorescence, stem cell growth factors, primary screen (AID 1073). As to conditions: higher = more signal.
Experiment [6] has as its target Pro-neuregulin-1, membrane-bound isoform (Homo sapiens) (UniProt Q02297). Kind of experiment: small molecules binding neuregulin-1 protein – biochemical, small-molecule microarray, fluorescence 635/667, psychiatric disease protein project, primary screen (AID 1075).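 Note: score combines 667 nm spot fluorescence with signal to noise.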 As to conditions: NRG1 binding, 635 nm fluorescence, higher = more signal.
Experiment [7] deals with Neuregulin-1 EGF-like domain. Briefly: small molecules binding NRG1 EGF domain – biochemical, small-molecule microarray, 635 nm fluorescence, primary screen (AID 1081).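 Note: binding of the protein to compounds printed on small-molecule microarray slides.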 As to conditions: higher = more signal.
The nature of experiment [8]: FRG1 expression reporter modulators in myotubes – cell-based, C2C12 myotubes, firefly/Renilla luciferase, luminescence, FRG1 inhibition for FSHD, primary screen (AID 1084). As to conditions: FRG1 promoter luciferase, higher = more signal, called active from +8 up or from −8 down.
A short description of experiment [9]: small molecules captured by biotinylated probe aFST – biochemical, small-molecule microarray, fluorescence 635/667, stem cell growth factor project, primary screen (AID 1086).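 Note: score merges 667 nm fluorescence with signal-to-noise of each printed compound spot.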 Conditions: higher = more signal.
A short description of experiment [10]: binders of probe aHhip on microarray, primary screen, stem cell growth factor project, biochemical, small-molecule microarray, fluorescence 635/667 (AID 1087).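 Note: score merges spot fluorescence at 667nm with spot signal to noise ratio.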 As to conditions: higher = more signal.
Experiment [11] concerns PRMT1 (protein arginine N-methyltransferase 1). Kind of experiment: small molecules binding arginine methyltransferase PRMT1 – biochemical, small-molecule microarray, 635 nm fluorescence, primary screen (AID 1088).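 Note: binding of Prmt1 protein to compounds spotted on small-molecule microarray slides.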 As to conditions: higher = more signal.
A short description of experiment [12]: growth effects on S. cerevisiae YJM789 – YJM789 clinical isolate, OD600, 24 h, basal, primary screen (AID 1089).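 Note: growth of clinical yeast isolate S. cerevisiae YJM 789 seeded 1000 cells per well; test concentration not given here.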 As to conditions: higher = more signal, called active from +8 up or from −8 down.
The nature of experiment [13]: S. pombe growth modifiers, basal conditions – strain 972, OD600, 24 h, no modulator, primary screen (AID 1090).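 Note: basal condition with compound alone and no growth modifier present; test concentration not given here.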 As to conditions: S. pombe 972 growth, higher = more signal, called active from +8 up or from −8 down.
Experiment [14] in a line: budding yeast growth modifiers under rapamycin – strain BY4716, OD600, 96 h, primary screen (AID 1091). Note: test concentration not given here. As to conditions: S. cerevisiae BY4716 + rapamycin, higher = more signal, called active from +8 up or from −8 down.
Experiment [15] deals with Torsin-1A-interacting protein 2 (Homo sapiens) (UniProt Q8NFQ8). Briefly: small molecules binding lysate-expressed LULL1 – cell lysate, human LULL1 lysate, 635/667 nm fluorescence, primary screen (AID 1092).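 Note: probe is lysate of COS7 cells overexpressing human LULL1; score merges per-feature 667 nm fluorescence with signal-to-noise.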 As to conditions: small-molecule microarray, hLULL1 lysate binding, 635 nm fluorescence; higher = more signal.
The nature of experiment [16]: optical density change of DRC41 E. coli – strain DRC41, OD650, 24 h, E. coli filamentation project, primary screen (AID 1093).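 Note: MC1000 strain lacking acrAB efflux and sulA so SOS filamentation is blocked; test concentration not given here.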 Conditions: E. coli DRC41 growth, higher = more signal, called active from +8 up or from −8 down.
Experiment [17] is described as follows: probe aLefty2 binding to arrayed compounds – biochemical, biotinylated probe, 635/667 nm fluorescence, primary screen (AID 1094).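 Note: score merges spot fluorescence near 667 nm with spot signal-to-noise ratio.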 Conditions: small-molecule microarray, higher = more signal.
Experiment [18] has as its system Noggin (protein binding on small-molecule microarray). Kind of experiment: small molecules binding Noggin protein – biochemical, 635/667 nm fluorescence, primary screen (AID 1095).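 Note: score merges 667 nm feature fluorescence with signal to noise over triplicate slides.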 As to conditions: 635 nm fluorescence, higher = more signal.
The target in experiment [19] is Neurogenic locus notch homolog protein 3 (Homo sapiens) (UniProt Q9UM47). Briefly: small molecules binding NOTCH3 protein – biochemical, 635/667 nm fluorescence, primary screen (AID 1096). Conditions: small-molecule microarray, 635 nm fluorescence, higher = more signal.
A short description of experiment [20]: probe aEGFR binding to arrayed compounds – biochemical, biotinylated probe, 635/667 nm fluorescence, primary screen (AID 1097).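 Note: probe is a biotinylated anti-EGFR antibody binding compounds printed on slides; score combines fluorescence near 667 nm and signal to noise of each spot.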 As to conditions: small-molecule microarray, higher = more signal.

Chain of Torsin-1A-interacting protein 2 (Homo sapiens) (Q8NFQ8 whole entry, looked up): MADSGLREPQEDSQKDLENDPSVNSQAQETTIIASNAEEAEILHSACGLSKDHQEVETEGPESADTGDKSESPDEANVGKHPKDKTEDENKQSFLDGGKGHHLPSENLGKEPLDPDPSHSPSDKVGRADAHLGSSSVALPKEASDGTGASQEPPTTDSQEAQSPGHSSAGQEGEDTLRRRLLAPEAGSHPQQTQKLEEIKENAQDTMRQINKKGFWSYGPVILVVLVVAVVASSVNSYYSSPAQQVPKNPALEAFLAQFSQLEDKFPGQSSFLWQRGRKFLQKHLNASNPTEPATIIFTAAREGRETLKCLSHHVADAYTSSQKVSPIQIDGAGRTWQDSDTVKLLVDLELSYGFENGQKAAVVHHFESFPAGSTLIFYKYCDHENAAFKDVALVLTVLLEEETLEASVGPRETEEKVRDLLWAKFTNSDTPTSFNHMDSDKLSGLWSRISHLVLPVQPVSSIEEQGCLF
Chain of Neurogenic locus notch homolog protein 3 (Homo sapiens) (Q9UM47 whole entry, looked up): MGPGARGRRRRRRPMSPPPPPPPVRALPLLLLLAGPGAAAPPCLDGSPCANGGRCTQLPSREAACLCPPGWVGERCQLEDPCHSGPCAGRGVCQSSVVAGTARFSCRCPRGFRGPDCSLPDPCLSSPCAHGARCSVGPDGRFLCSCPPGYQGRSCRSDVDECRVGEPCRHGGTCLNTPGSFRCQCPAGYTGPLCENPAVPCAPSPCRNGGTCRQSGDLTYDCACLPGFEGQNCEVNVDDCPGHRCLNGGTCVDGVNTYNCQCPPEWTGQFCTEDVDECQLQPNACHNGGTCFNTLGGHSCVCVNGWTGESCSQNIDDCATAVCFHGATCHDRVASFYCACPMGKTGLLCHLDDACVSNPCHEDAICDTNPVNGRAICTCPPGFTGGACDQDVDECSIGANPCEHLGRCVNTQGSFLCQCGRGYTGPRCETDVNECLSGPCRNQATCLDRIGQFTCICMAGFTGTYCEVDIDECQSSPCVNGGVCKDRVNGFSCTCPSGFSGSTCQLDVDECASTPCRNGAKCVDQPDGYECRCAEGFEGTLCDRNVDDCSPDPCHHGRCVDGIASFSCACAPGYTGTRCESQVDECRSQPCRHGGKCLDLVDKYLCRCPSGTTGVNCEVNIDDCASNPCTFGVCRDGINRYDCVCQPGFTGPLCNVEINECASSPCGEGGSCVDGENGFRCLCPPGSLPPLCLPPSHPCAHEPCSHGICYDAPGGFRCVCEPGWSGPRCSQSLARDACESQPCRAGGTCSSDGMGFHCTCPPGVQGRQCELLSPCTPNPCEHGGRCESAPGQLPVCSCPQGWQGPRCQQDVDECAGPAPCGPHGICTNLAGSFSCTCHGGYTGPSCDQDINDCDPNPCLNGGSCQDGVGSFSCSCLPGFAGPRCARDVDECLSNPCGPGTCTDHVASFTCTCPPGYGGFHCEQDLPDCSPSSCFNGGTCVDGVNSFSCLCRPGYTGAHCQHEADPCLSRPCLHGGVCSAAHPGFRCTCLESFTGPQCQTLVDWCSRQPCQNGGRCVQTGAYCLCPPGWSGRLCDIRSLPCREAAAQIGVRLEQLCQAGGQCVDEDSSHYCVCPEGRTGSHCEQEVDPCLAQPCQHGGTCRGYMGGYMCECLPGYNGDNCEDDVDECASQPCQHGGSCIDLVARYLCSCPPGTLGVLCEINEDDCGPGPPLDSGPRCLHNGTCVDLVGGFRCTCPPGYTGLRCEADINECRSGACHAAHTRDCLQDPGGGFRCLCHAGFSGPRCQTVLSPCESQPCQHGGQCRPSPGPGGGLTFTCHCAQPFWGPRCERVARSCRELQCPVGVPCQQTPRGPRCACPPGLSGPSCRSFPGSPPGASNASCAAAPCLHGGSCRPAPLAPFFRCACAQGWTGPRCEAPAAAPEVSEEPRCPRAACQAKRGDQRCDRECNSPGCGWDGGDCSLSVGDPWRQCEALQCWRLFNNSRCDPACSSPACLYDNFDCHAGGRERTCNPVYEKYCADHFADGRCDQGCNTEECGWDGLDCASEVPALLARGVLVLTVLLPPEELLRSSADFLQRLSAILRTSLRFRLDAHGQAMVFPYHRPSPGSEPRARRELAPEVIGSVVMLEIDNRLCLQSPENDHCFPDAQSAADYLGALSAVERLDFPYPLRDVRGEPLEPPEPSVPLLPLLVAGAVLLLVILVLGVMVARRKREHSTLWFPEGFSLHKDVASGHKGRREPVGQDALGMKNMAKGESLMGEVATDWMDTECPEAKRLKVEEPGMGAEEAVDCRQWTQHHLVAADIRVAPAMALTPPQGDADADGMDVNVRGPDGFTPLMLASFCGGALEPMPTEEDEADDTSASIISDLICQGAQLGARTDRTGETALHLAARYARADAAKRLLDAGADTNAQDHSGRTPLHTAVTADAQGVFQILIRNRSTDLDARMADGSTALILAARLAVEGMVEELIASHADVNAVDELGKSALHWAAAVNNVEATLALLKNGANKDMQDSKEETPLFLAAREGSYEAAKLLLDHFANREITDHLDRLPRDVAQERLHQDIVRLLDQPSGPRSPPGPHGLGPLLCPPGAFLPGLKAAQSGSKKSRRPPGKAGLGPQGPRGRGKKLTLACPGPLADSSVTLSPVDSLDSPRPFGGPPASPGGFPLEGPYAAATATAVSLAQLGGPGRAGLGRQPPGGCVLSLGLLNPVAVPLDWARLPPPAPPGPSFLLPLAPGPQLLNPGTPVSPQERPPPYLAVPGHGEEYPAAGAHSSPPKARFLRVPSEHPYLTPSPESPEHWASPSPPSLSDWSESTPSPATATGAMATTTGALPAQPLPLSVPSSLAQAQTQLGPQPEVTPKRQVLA
Chain of Pro-neuregulin-1, membrane-bound isoform (Homo sapiens) (Q02297 whole entry, looked up, the tested form may be a part, canonical isoform): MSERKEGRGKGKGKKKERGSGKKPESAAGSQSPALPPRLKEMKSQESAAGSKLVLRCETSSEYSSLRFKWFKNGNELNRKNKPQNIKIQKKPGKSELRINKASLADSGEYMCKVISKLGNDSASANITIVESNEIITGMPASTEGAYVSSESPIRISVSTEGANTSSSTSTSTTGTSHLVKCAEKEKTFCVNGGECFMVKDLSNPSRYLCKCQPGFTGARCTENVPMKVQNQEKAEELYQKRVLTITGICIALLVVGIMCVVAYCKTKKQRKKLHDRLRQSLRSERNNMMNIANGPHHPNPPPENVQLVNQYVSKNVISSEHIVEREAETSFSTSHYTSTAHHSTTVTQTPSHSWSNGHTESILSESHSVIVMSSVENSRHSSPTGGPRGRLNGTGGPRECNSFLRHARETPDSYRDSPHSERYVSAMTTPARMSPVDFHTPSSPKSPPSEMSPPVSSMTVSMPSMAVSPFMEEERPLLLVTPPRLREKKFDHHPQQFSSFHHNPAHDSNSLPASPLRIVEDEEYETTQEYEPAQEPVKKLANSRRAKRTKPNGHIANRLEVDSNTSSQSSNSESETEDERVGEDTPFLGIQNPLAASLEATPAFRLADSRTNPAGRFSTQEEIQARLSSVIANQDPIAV

Regarding `O=C1O[C@@H](c2ccccc2)[C@@H](c2ccccc2)N2[C@@H](c3ccc(O)cc3)[C@]3(C(=O)Nc4ccc(C#CC5=CCCCC5)cc43)[C@@H](C(=O)N3CCCCCCC3)[C@H]12`, the composite z-score in experiment [1] came to 2.95; in [2], 0.905; in [3], 0.347; in [4], 0.294; in experiment [5] it was 0.861; in [6], 0.705. Moreover, the composite z-score in experiment [7] was determined as 1.3; in experiment [9] it was 2.44; in [10], 0.271; in [11] it was 1.54; in [15], 3.44; in [17] it was 1.22. The composite z-score amounted to 1.16 in experiment [18], 1.02 in experiment [19] and 0.465 in experiment [20]. Besides, the z-score in experiment [8] was -1.38 (inactive); in experiment [12], -1.67 (inactive); in [13], -0.604 (inactive); in [14] it was 0.694 (inactive); in experiment [16], 1.09 (inactive).

On to `CC(=O)NCCCC[C@@H]1NC(=O)[C@@H]2C[C@H](C(=O)NCCCCCC[N+](C)(C)C)[C@H](c3ccc(O)cc3)N2C1=O`, for which the composite z-score in [1] is 0.101; in [2], 0.437; in experiment [3], -0.224; in [4], 0.204; in experiment [5], 0.472; in experiment [6], 0.148. The composite z-score is 1.23 in experiment [7]; -0.0677 in experiment [9]; 0.0881 in experiment [10]; 0.914 in experiment [11]; 1.43 in experiment [15]; 0.104 in experiment [17]. The composite z-score in experiment [18] was 0.761; in [19] it was 0.157; in experiment [20] it was -0.476. Moreover, the z-score was 3.02 (inactive) in experiment [8]; 0.124 (inactive) in experiment [12]; -0.16 (inactive) in experiment [13]; 0.216 (inactive) in experiment [14]; -0.453 (inactive) in experiment [16].

For `CC(C)CNC(=O)[C@@H]1c2ccccc2C(=O)N(Cc2ccccc2Cl)[C@H]1c1ccc(CO)cc1`, the composite z-score in experiment [1] is 0.29; in experiment [2], 0.0116; in experiment [3], -0.129; in experiment [4], -0.833; in [5], -0.595; in experiment [6] it was -1.27. Also, the composite z-score was 0.252 in experiment [7]; -0.295 in experiment [9]; -0.236 in [10]; -0.469 in experiment [11]; 3.09 in experiment [15]; 0.0529 in [17]. Moreover, the figures for the composite z-score in experiment [18], in [19] and in experiment [20] were -1.04, -1.08 and -0.239, respectively. For the same compound, the z-score is -1.38 (inactive) in experiment [8]; -0.691 (inactive) in experiment [12]; -0.354 (inactive) in [13]; -0.332 (inactive) in [14]; 0.534 (inactive) in experiment [16].

As to `CN1C(=O)[C@]2(CCC(=O)OC(C)(C)C)N=C(c3ccc(OCCCO)cc3)O[C@@H]2c2ccccc21`, the composite z-score in experiment [1] worked out at 0.229; in experiment [2], 0.326; in experiment [3], 0.0458; in experiment [4], 0.182; in experiment [5] it was 0.428; in experiment [6] it was 1.8. Also, the composite z-score in experiment [7] came out at 1.35; in experiment [9] it was 0.898; in [10], 0.21; in [11], 1.55; in experiment [15], 3.06; in experiment [17] it was 0.0079. In addition, the results for the composite z-score in experiment [18], in [19] and in experiment [20] were 1.9, 1.13 and -0.04, respectively. The z-score in experiment [8] was 0.518 (inactive); in [12], 0.494 (inactive); in [13] it was -0.243 (inactive); in [14], 0.872 (inactive); in experiment [16] it was 0.95 (inactive).

`CO[C@H]1O[C@H](CO)[C@@H](OC(=O)Nc2ccc3c(c2)OCO3)[C@@H]2OC(=O)[C@@H](Cc3ccccc3)C/C=C/C[C@H](Cc3ccccc3)C(=O)O[C@@H]12`: the composite z-score was -0.276 in experiment [1]; -0.0172 in experiment [2]; 0.0631 in [3]; 0.984 in [4]; 1.12 in [5]; 0.995 in [6]. The composite z-score in experiment [7] was 0.976; in [9], 0.508; in experiment [10], 0.0373; in experiment [11], 1.48; in experiment [15], 1.29; in experiment [17] it was -0.0562. The composite z-score came out at 0.566 in [18], 0.887 in experiment [19] and 0.0528 in [20]. In addition, the z-score is -0.277 (inactive) in [8]; 1.17 (inactive) in experiment [12]; 0.78 (inactive) in experiment [13]; 2.27 (inactive) in experiment [14]; 0.156 (inactive) in experiment [16].
